This passage reports growth results from PubChem BioAssay (NCI).

Molecules are shown by their SMILES. The panel holds about 83,000 compounds, 20% with a hit somewhere; the sample as a whole holds those more often.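 A percent growth of 40 corresponds to 60% growth inhibition; 0 means no net growth; -100 means all cells died. Active threshold: below 10.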 A number with no mark means an inactive call. Activity calls are given as the source filed them.

The test system of the test is MDA-MB-435 melanoma. Put plainly: NCI-60 one-dose screen, 48 h (100 = growth as untreated, 0 = no growth, -100 = all killed). Conditions: 10 µM unless noted. The protocol: Growth inhibition of the MDA-MB-435 human Melanoma tumor cell line is measured as a screen for anti-cancer activity. Cells are grown in 96 well plates and exposed to the test compound for 48 hours. Compounds are tested at a single concentration, which is 10^-5 M for most compounds. The reported endpoint is percent growth (GI% or GIPRCNT), where numbers from 0 - 100% represent growth inhibition, and numbers from -100% - 0 represent cell death. For example, a value of 40 represents 60% growth inhibition. A value of 0 means no net growth occurred over the course of the experiment. A value of -40 indicates 40% of cells at the beginning of the experiment died by the end of the experiment. A value of -100 means all cells are dead at the end of the experiment.
NCI-60 Human Tumor Cell Lines Screen was performed using the standard one-dose NCI protocol, which is described in more detail at https://dtp.cancer.gov/discovery_development/nci-60/default.htm.
Compounds with GIPRCNT values below 10 were considered active. Activity score was based on GIPRCNT using the following formula: […]
Score is 0 for GIPRCNT values of 100 or above, 50 for GIPRCNT values of 0, and 100 for GIPRCNT values of -100.
As for `CC(=O)N1CCN(CCNC(=O)n2cc(-c3ccncc3)c(-c3cc(O)cc(Cl)c3)n2)CC1`, the growth is 49.3%.

Regarding `CCS(=O)(=O)OCCO[C@H]1Cc2cc3ccc(=O)oc3cc2OC1(C)C`, the growth is 107%.

Consider `CC1(C)C(O)NC(Cl)=C(C#N)C1(C#N)C#N` (stereo not given), for which the growth is 113%.

As to `COC1=C(OC)C(=O)c2ccccc2C1=O`, the growth was 111%.

For the molecule `CCCCCCCCCCN1CC2CCCCC2C1` (stereo not given), the growth was 91.3%.

Consider `C/C(=C\c1ccc2ccccc2c1)[N+](=O)[O-]`, for which the growth is 51.8%.

Consider `CC(=O)Nc1ccc(C(=O)/C=C/c2ccc(N(C)C)cc2)cc1`, for which the growth was 98.1%.

Regarding `Cc1ncc(C(=O)Nc2ccc(CN3CCN(C)CC3)c(C(F)(F)F)c2)cc1C#Cc1c(N)ncc2ccc(F)cc12`, the growth is -66.5% (active).

As to `CC(C)OC(=O)[C@H](C)N[P@@](=O)(OC[C@@]1(C)O[C@@H](n2cc(F)c(N)nc2=O)C[C@@H]1O[P@](=O)(N[C@@H](C)C(=O)OC(C)C)Oc1ccccc1)Oc1ccccc1`, the growth is 86.6%.

Regarding `O=C(/C=C\c1ccccc1Cl)c1ccccc1`, the growth is 90.5%.

`O=C(N/N=C\c1ccc(-c2ccc(Br)cc2)o1)c1cc2oc(-c3cccc(C(F)(F)F)c3)cc2[nH]1`: the growth was 98.9%.

Turning to `CCOC(=O)C1CCCN1C(=O)C1(NC(C)=O)CCCC1` (stereo not given), the growth is 103%.

In the case of `CC([C@H]1CC=C2C3CCC4=C[C@@H](N(C)C)CC[C@]4(C)C3CC[C@@]21C)N(C)C` (stereo not given in full), the growth is -67.5% (active).

As to `Cc1c(Cc2ccccc2)c(=O)oc2c(C)c(OCc3n[nH]c(=S)o3)ccc12`, the growth is 61.5%.

For the molecule `CCOC(=O)c1cc(-c2ccc(OC)cc2)[nH]c1NNC(=O)CCOC`, the growth was 96.9%.

`N#Cc1c2ncccc2c2nnc3cc(Cl)c(Cl)cc3n12`: the growth is 106%.

`CCN(CC)CCNc1ncnc2c1cnn2-c1ccc(Cl)cc1`: the growth was -34.8% (active).

With `O=C1NCCN1/N=C/c1c(Cl)nc2n1CCS2`, the growth was 112%.

As for `Cc1ccc2c(c1)C(=O)CCS2`, the growth was 104%.

As for `CC(=O)Nc1nc(C)c(C(=O)N/N=C/N2CCOCC2)s1`, the growth is 127%.

In the case of `C[C@H]1C[C@@H](n2cnc3c(N)nccc32)[C@H](O)[C@@H]1O`, the growth is 113%.

On to `COc1cc(/C(=C2/O[C@@H]([C@H]3COC(C)(C)O3)[C@H]3OC(C)(C)O[C@@H]23)c2ccc3c(c2)OCO3)cc(OC)c1OC`, for which the growth was 73.3%.

For the molecule `CCOC(=O)c1sc(NS(=O)(=O)c2ccccc2)nc1C`, the growth was 126%.

With `COc1ccc2c(c1)/C(=C/c1c(-c3cc(OC)c(OC)c(OC)c3)nc3sccn13)C(=O)N2`, the growth was 100%.

Turning to `CCOc1ccc(N(C)c2ccc(/C=C/C3=[N+](C)c4ccccc4C3(C)C)cc2)cc1`, the growth is -51% (active).

Consider `CC(=O)Nc1nc(C)c(C(=O)NN)s1`, for which the growth was 137%.

`CC(=O)Nc1ccc(S(=O)(=O)Cl)cc1`: the growth is 115%.

Consider `CCCCN(CCC)CCCCCCCCCCN1CCCc2ccccc21`, for which the growth is 85.2%.

As to `CC(=O)Nc1ccc(CC#N)cc1Br`, the growth was 104%.

As to `COc1cc(-c2nn(-c3ccc(NC(=O)Nc4ccc(Cl)c(C(F)(F)F)c4)cc3)cc2-c2ccncc2)ccc1Cl`, the growth is 4% (active).

Regarding `NCCCOc1cc(Cl)ccc1NC(=O)c1cc2ccccc2cc1OCCCN`, the growth was -68.5% (active).

`CCOC(=O)C1=C(C(F)(F)F)NC(=S)NC1CN1C(=O)c2ccccc2C1=O` (stereo not given): the growth is 118%.

Consider `C[C@@H](c1ccc2c(c1)[nH]c1ccc(Cl)cc12)c1nc2ccc(Cl)cc2[nH]1`, for which the growth is 106%.

Turning to `O=[N+]([O-])c1ccc(-c2ncc(-c3ccc(O)cc3O)[nH]2)cc1`, the growth is 121%.

On to `Cc1ccc(S(=O)(=O)Nc2cccc(Cn3c(=O)[nH]c4ccc(Oc5ncccn5)cc4c3=O)c2)cc1`, for which the growth was -10.1% (active).

Take `Oc1ccccc1\C=N/N=C/C=C/c1ccccc1`: the growth was 105%.

On to `CCOC(=O)c1c(C)oc2ncnc(Nc3ccc(NC(=O)Nc4ccc(CC)cc4)cc3)c12`, for which the growth was 102%.

For `O=C(CN1CCN(c2cccc(Cl)c2)CC1)N1CCN(c2nnc(-c3ccc(Cl)cc3)c(-c3ccc(Cl)cc3)n2)CC1`, the growth is 72.3%.

Regarding `CCCCCN1CCN(C(CC(=O)c2ccccc2)C(=O)c2ccccc2)CC1` (stereo not given), the growth is 95.5%.

Consider `CC(C)(C)C(=O)CCCCCCCC/C=C/CCCC(O)c1ccco1` (stereo not given), for which the growth was 113%.
